For 91 compounds, survival results are on record in PubChem BioAssay AID463173 (ICCB-Longwood Screening Facility, Harvard Medical School, 2010).

Screen size: about 52,000 compounds; about 4,300 (8.3%) were called active. Shown is part of a subset that was picked to be rich in actives. Values without a mark were called inactive. No stated cut-off is given here; in the data, active means survival mostly below about 52% (no sharp cut-off); inactive means mostly above about 56%.

This assay has as its system DeltatarO mutant. Put plainly: growth inhibition of S. aureus wild type versus tarO mutant, primary screen, teichoic acid synthesis inhibitors, RN4220, OD600 (AID 463173). Particulars: OD600, 18 h, stronger effect = lower value, screened at 18.75 µg/mL (by protocol).
Take `CCCOc1ccc(-c2nc3ccccc3c(=O)o2)cc1`: the survival was 64%.

As for `Cc1cc(C)n(C2CC(=O)N(N(C)C)C2=O)n1` (stereo unspecified), the survival was 92%.

`O=C(CSc1ccccc1)NCc1ccc2c(c1)CCN2C(=O)c1ccc(F)cc1`: the survival is 88%.

For `CCOC(=O)c1ccc(N2C(=O)c3n[nH]c(-c4ccco4)c3C2c2ccc(C)cc2)cc1` (stereo unspecified), the survival is 69%.

`CCCN(CCC)CN1C(=O)S/C(=C/c2ccc(N(CC)CC)cc2)C1=O`: the survival is 68%.

In the case of `CCS(=O)(=O)c1ncc(N(Cc2ccc(F)cc2)Cc2ccco2)c(C(=O)Nc2cc(C)ccc2C)n1`, the survival was 58%.

For `COc1ccc(OC(=O)c2ccc3snnc3c2)cc1`, the survival was 86%.

`O=C(Cc1ccccc1)Nc1sc2c(c1C(=O)Nc1ccc(Br)cc1)CCCC2`: the survival was 57% (active).

As to `c1ccc(N2CCN(Cc3cccn3-c3nnc(N4CCN(C5CCCCC5)CC4)s3)CC2)cc1`, the survival is 76%.

Regarding `O=C(c1ccccc1)n1nnc2ccccc21`, the survival was 106%.

For the compound `CCn1nnc2cc(C(=O)Nc3cccc(C)c3C)ccc21`, the survival is 72%.

Turning to `COc1ccc(/C=C/C(=O)Nc2nc3n(n2)C(c2ccc(F)cc2)C=C(c2ccccc2)N3)cc1` (stereo unspecified), the survival was 42% (active).

In the case of `Cc1ccc(CN(C(=O)COc2ccc(Cl)c(C)c2)c2ccccn2)o1`, the survival was 52%.

Consider `CCOC(=O)c1[nH]c2ccccc2c1NC(=O)c1ccccc1F`, for which the survival was 53%.

For `Cc1ccc(-c2[nH]c3ccccc3c2SCCNC(=O)c2ccc(S(=O)(=O)N(C)C)cc2)cc1`, the survival is 105%.

For the compound `Cc1cc(Nc2ccc(Br)cc2)nc(C)n1`, the survival is 51%.

Take `CCc1ccc(CNC(=O)c2ccc(CS(=O)(=O)Cc3ccccc3C)o2)cc1`: the survival is 79%.

As for `Nc1c(C(=O)Nc2ccccc2)sc2nc3c(cc12)CN(Cc1ccccc1)CC3`, the survival was 63%.

On to `Cc1ccc(C(=O)/C=C/c2cn(CC(O)CN3CCc4ccccc43)c3ccccc23)cc1` (stereo unspecified), for which the survival was 73%.

With `NNc1nc2ccccc2c(=O)n1Cc1ccccc1`, the survival was 100%.

In the case of `Cc1nnc(NC(=O)CSc2nc3c([nH]c4ccccc43)c(=O)n2-c2ccc(Cl)cc2)s1`, the survival is 73%.

Turning to `COc1ccc(NC(=O)C2CCCN2S(=O)(=O)c2ccc3nc(-c4ccccc4)[nH]c3c2)cc1` (stereo unspecified), the survival was 77%.

With `COc1cc(OC)c(Nc2ncnc3onc(-c4cccc(Cl)c4)c23)cc1Cl`, the survival was 73%.

On to `COCCCNC(=O)CCC(=O)NNc1nc2ccccc2c2nc(-c3ccccc3)nn12`, for which the survival is 100%.

Turning to `O=C(CCC1N=C2c3ccccc3N=C(SCc3cccc(Cl)c3)N2C1=O)N1CCN(c2ccccc2)CC1` (stereo unspecified), the survival was 47% (active).

On to `CCOc1ccc2oc(=O)cc(CN3CCN(C(=O)c4ccc(Cl)cc4)CC3)c2c1`, for which the survival is 86%.

Regarding `O=C(c1ccccc1Cl)n1nc(-c2cccnc2)nc1NCc1ccc(F)cc1`, the survival was 55%.

For the compound `CCOC(=O)CN(Cc1ccccc1)C(C(=O)NC1CCCCC1)c1ccccc1` (stereo unspecified), the survival is -1% (active).

`CCOC(=O)c1c(Nc2cccc(O)c2)nnc(-c2ccccc2)c1-c1ccccc1`: the survival was 31% (active).

Regarding `CC(=O)Nc1ccc(/C=C/c2nc(-c3ccccc3O)n(-c3ccccc3)n2)cc1`, the survival was 84%.

In the case of `O=C(OC1CSc2nc3ccccc3n2C1)c1ccccc1Cl` (stereo unspecified), the survival is 95%.

In the case of `CCC1CN(C(=O)Nc2cccc3c2CCCC3)c2cc(Cl)ccc2O1` (stereo unspecified), the survival is 44% (active).

Take `COc1ccc2c(c1)-c1nc(NC(=O)c3ccc(Cl)cc3)sc1CC2`: the survival was 96%.

With `COc1cc(Cl)c(C)cc1NC(=O)CSc1cc(=O)n(C)c2cc(Cl)ccc12`, the survival is 63%.

As for `N#Cc1ccc(S(=O)(=O)N2CCNCC2)cc1`, the survival was 98%.

Consider `Cn1cc(C(=O)N2CCN(c3cccc(Cl)c3)CC2)c(=O)c2cc(S(=O)(=O)N3CCCC3)ccc21`, for which the survival was 128%.

Take `Cc1ccc(Cl)cc1NC(=O)c1cc(S(=O)(=O)N2CCCCCC2)cn1C`: the survival was 71%.

For `O=C(c1cc(-c2ccc(Br)cc2)n[nH]1)N1CCN(S(=O)(=O)c2ccc(Br)cc2)CC1`, the survival is 79%.

On to `Cc1c(C(=O)N(Cc2ccco2)Cc2ccccc2Cl)oc2ccc(F)cc12`, for which the survival is 42% (active).

Regarding `CCc1cccc(NC(=O)CSc2ncc3c(n2)-c2cc(Cl)ccc2N(C)S3(=O)=O)c1`, the survival is 57%.

Take `COc1ccc(CCN2C(=O)N(c3ccc(F)cc3)C(=O)C2CC(=O)Nc2ccccc2)cc1OC` (stereo unspecified): the survival is 76%.

On to `CN(C)c1ccc(-c2nc(-c3cccs3)c(-c3cccs3)[nH]2)cc1`, for which the survival is 47% (active).

As for `Cc1ccc(C)c(OCc2nc3ccccc3n2C)c1`, the survival was 59%.

In the case of `COc1ccc(CNC(=O)CCc2nc3cccnc3n2Cc2ccccc2)cc1`, the survival is 120%.

As for `CCCNc1nc(Cl)nc(Cl)n1`, the survival was 62% (active).

Regarding `CCS(=O)(=O)N1CCc2cc(C(=O)Nc3cccc(C(C)=O)c3)ccc21`, the survival was 50%.

For the compound `COC(=O)C1=C(C)NC(=O)C1(NC(=O)c1cc(OC)c(OC)c(OC)c1)C(F)(F)F` (stereo unspecified), the survival was 54%.

As for `O=C(c1cnc(N2CCCCC2)c2ccccc12)N1CCN(c2ccccc2F)CC1`, the survival is 75%.

Regarding `COc1ccccc1NC(=O)CSc1nnc(NC(=O)Nc2ccc(C)cc2)s1`, the survival was 58%.

As to `Cc1cc(C)n(-c2nc3ccccc3nc2Nc2ccc(Cl)c(Cl)c2)n1`, the survival was 0% (active).

For the compound `CCOc1ccc(CNC(=O)Cn2c(=O)c3cccn3c3ccccc32)cc1`, the survival was 60%.

Take `CC(Oc1ccc(F)cc1)C(=O)Nc1nc(-c2ccc(F)cc2)ns1` (stereo unspecified): the survival is -2% (active).

As for `COc1ccc(Cl)cc1NC(=O)[C@H]1O[C@@H]2OC(C)(C)O[C@@H]2[C@H]2OC(C)(C)O[C@H]21`, the survival was 83%.

Regarding `COc1ccccc1-c1cc(C(=O)NCc2ccccc2)c2c(-c3ccc(C)cc3)[nH]nc2n1`, the survival is 80%.

For `COc1cccc(-c2ccc3c(N)c(C(=O)Nc4ccc(C)c(F)c4)sc3n2)c1`, the survival was 95%.

In the case of `O=C(NCC1CCCO1)C1CC(c2ccccc2O)=NO1` (stereo unspecified), the survival is 91%.

With `COc1ccc(Cl)cc1NC(=O)Cn1ncc2c3ccccc3n(C)c2c1=O`, the survival is 135%.

`Cc1ccc(-n2ncc(C(=O)NCCN3CCc4ccccc4C3)c2C2CCN(C(=O)OC(C)(C)C)CC2)c(C)c1`: the survival was 64%.

In the case of `COc1cccc(NC(=O)c2nn(-c3ccc(C)cc3)c(=O)n(C)c2=O)c1`, the survival is 124%.

As to `CCOc1ccccc1CNC(=O)C1CCN(C(=O)N2CC(CC)Oc3ccc(C)cc32)CC1` (stereo unspecified), the survival was 71%.

`Cc1nn(-c2ccccc2)c2c1N(CCCC(=O)NCc1ccccc1)C(=O)CS2`: the survival was 99%.

Regarding `CCc1ccccc1NC(=O)CN(c1cc(C(F)(F)F)ccc1Cl)S(=O)(=O)c1ccccc1`, the survival is 44% (active).

As for `CCN(CC)C(=O)Cn1cc(SCC(=O)Nc2ccccc2F)c2ccccc21`, the survival is 103%.

Take `COc1ccc(NC(=O)c2ccc3c(c2)nnn3C2CCCC2)cc1Cl`: the survival was 88%.

`Cc1cc(C)c2nc(N(Cc3cccnc3)C(=O)CCS(=O)(=O)c3ccccc3)sc2c1`: the survival was 83%.

In the case of `Cc1nn(-c2ccc(N3CCCC3)nn2)c(C)c1CCC(=O)Nc1ccccc1`, the survival was 83%.

For the compound `CC(C)NC(=O)Cn1nnc(-c2ccc(Cl)cc2)n1`, the survival was 82%.

Take `Cc1cccc(-c2noc(CN(C(=O)c3ccccc3Cl)C(C)C)n2)c1`: the survival is 62%.

Regarding `COc1cccc(-c2nc(S(=O)(=O)c3ccc(C)cc3)c(N3CCCCC3)o2)c1`, the survival is 47%.

On to `CC1=C(C(=O)Nc2cccc(F)c2)C2(CCCCCC2)OC1=O`, for which the survival was 70%.

As for `CS(=O)(=O)N(CC(=O)Nc1cccnc1)c1ccc(Cl)cc1`, the survival is 91%.

For the compound `Cc1ccccc1OCC(=O)Nc1ccc2[nH]c(=O)sc2c1`, the survival was 133%.

`COc1ccc(N2CC(NC(=O)C3CC3)CC2=O)cc1OC` (stereo unspecified): the survival is 73%.

As for `Cc1ccc(CNS(=O)(=O)c2ccc3[nH]c4c(c3c2)CCCC4)cc1`, the survival is 84%.

Consider `O=C(COc1ccc(Cl)cc1)Nc1ccc(C(=O)OCc2cc(=O)n3ccsc3n2)cc1`, for which the survival was 88%.

Turning to `Cc1oc2ncn(C)c(=O)c2c1C(=O)Nc1ccccn1`, the survival was 102%.

With `O=C1Nc2ccccc2C1=Nc1ccc(Br)cc1`, the survival is 74%.

For `O=C(CCc1ccccc1)NCc1ccc2c(c1)CCN2C(=O)c1ccc(Cl)cc1`, the survival was 77%.

For `Cc1c(CC(=O)NCc2ccccc2Cl)c(=O)oc2cc(O)ccc12`, the survival is 44% (active).

As for `CCC1Oc2ccccc2N(CC(=O)NCc2cc(OC)ccc2OC)C1=O` (stereo unspecified), the survival was 85%.

With `COc1ccccc1-c1noc(CSc2nc3ccc(C)cc3[nH]2)n1`, the survival was 102%.

On to `Cc1cccc(C)c1NC(=O)Cn1cc(C(=O)C2CC2)c2ccccc21`, for which the survival was 67%.

As for `O=S(=O)(c1ccc(F)cc1)N(Cc1nc(-c2ccc(Cl)cc2)no1)C1CCCCC1`, the survival is 76%.

For the compound `COc1cc(OC)c(NS(=O)(=O)c2cc(-c3cnc(C)o3)ccc2OC)cc1Cl`, the survival was 67%.

With `O=C(CN1CCC(N2CCCCC2)CC1)Nc1ccc2c(c1)OCCO2`, the survival is 96%.

`Cc1cccn2c(=O)cc(CSc3nnc(NC(=O)COc4ccc(F)cc4)s3)nc12`: the survival is -2% (active).

For `COc1ccc2c(c1)c(=O)c(S(=O)(=O)c1ccccc1)cn2CC(=O)Nc1ccc(C)c(Cl)c1`, the survival is 97%.

As for `COc1cccc(CNC(=O)c2cc(S(=O)(=O)N3CCCCC3)cn2C)c1`, the survival was 0% (active).

For the compound `CC(C)Oc1ccc(CNS(=O)(=O)c2ccc3c(c2)C(C)(C)C(=O)N3C)cc1`, the survival was 84%.

For the compound `Cc1ccc(C)c(NC(=O)C(=O)NCC(c2cccnc2)N2CCN(c3ccc(F)cc3)CC2)c1` (stereo unspecified), the survival was 15% (active).

In the case of `Cc1ccc(CNC(=O)C2CCC(CNS(=O)(=O)c3ccc4c(c3)CCCC(=O)N4)CC2)cc1` (stereo unspecified), the survival is 79%.
